Measured values: ChEMBL document CHEMBL3433997, “St. Jude Leishmania screening dataset” (2016)

Columns and labels:
Assay type in all cases: functional
[1] = target: Solute carrier family 2, facilitated glucose transporter member 1 (Homo sapiens) (UniProt P11166); test: ST_JUDE_LEISH: Cytotoxicity at 2uM final concentration against transgenic Leishmania Mexicana promastigotes LmGLUT1 that are glucose transport deficient and complemented with the human glucose transporter GLUT1. Activity is measured by DNA content using SYBR green in vitro
Solute carrier family 2, facilitated glucose transporter member 1 (Homo sapiens), sequence (P11166 whole entry): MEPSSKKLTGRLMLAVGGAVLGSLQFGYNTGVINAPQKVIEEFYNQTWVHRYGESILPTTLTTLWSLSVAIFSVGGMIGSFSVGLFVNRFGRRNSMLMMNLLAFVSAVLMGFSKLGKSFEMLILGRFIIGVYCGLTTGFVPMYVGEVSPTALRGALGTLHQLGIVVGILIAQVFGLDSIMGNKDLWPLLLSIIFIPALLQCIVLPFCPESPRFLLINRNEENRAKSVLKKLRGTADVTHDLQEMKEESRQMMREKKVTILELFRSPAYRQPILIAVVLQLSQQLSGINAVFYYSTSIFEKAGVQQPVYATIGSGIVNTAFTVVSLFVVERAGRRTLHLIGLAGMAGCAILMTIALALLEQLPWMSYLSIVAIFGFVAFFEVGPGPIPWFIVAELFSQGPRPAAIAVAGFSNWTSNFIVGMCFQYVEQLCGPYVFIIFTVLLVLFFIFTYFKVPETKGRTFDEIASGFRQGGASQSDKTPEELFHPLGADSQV

[2] = target: Hexose transporter 1 (Plasmodium falciparum) (UniProt O97467); test: ST_JUDE_LEISH: Cytotoxicity at 2uM final concentration against transgenic Leishmania Mexicana promastigotes LmPfHT that are glucose transport deficient and complemented with the Plasmodium falciparum hexose transporter. Activity is measured by DNA content using SYBR green in vitro
[3] = target: Glucose transporter (Leishmania mexicana) (UniProt O61059); test: ST_JUDE_LEISH: Cytotoxicity at 2uM final concentration against transgenic Leishmania Mexicana promastigotes LmGT2 that are glucose transport deficient and complemented with the L. Mexicana glucose transporter 2. Activity is measured by DNA content using SYBR green in vitro

SMILES | inhibition [1] [%] | inhibition [2] [%] | inhibition [3] [%]
OCC1CCN(Cc2ccc(-c3ccc(-c4nc5cc(F)ccc5[nH]4)s3)cc2)CC1 | 4.75 | 3.26 | 4.89
COc1ccc2c(c1C1CCN(CCCCNC(=O)c3ccc(-c4ccc(Cl)cn4)cc3)CC1)CCCC2 | 2.21 | 2.74 | 3.95
C=CCN(C(=O)c1ccc(Cl)c([N+](=O)[O-])c1)c1nc(-c2ccccc2)cs1 | 10.6 | 9.45 | 7.89
Cc1ccc(-c2cnc3[nH]cc(-c4ccc(C(=O)O)c(C)c4)c3c2)cc1C | 1.15 | 1.14 | 1.64
CN(C)C(=O)n1cnc(S(=O)(=O)N(C)c2ccc(Cl)cc2)n1 | 5.67 | 6.99 | 4.38
O=C(Nc1cccc(N2CCC(NCCCn3ccnc3)CC2)c1)c1cccc(C(F)(F)F)c1 | 0.98 | -0.71 | 3.8
CCNc1cc(C(=O)N[C@@H](Cc2ccccc2)[C@H](O)CN[C@@H](C)c2ccccc2)cc(N2CCCC2=O)c1 | 1.35 | 0.55 | 1.24
Cc1ccc(NC(=O)c2ccnc(N3CCN(c4ccncc4)CC3)c2)cc1F | 3.18 | 4.4 | 4.05
COc1cccc(CN2CCC(N3CCc4cc(NC(=O)c5cc(C)on5)ccc43)C2)c1OC (stereo unspecified) | 1.63 | 5.08 | 4.28
CCn1c(SCc2ccccc2)nc2c1c(=O)[nH]c(=O)n2C | -0.07 | -0.05 | -1.06
CCc1nc2c(cnn2CC)c(NC2CCOCC2)c1CNC(=O)N1CCOCC1 | 3.81 | -1.12 | -0.36
COc1ccc(CCNCCCCCNCCc2ccc(Cl)cc2)cc1OC | 7.58 | 6.09 | 6.63
NC(=O)Nc1ccc2cn[nH]c2c1 | -0.02 | 0.57 | 0.33
N=C(N)c1ccc(NC(=O)Cc2nc3cc(C(=N)N)ccc3[nH]2)cc1 | -0.77 | -0.09 | -0.08
N=C(N)NN=CC(=O)Nc1ccc(Br)cc1 | -1.7 | -4.24 | -1.29
COc1ccc(C2CCN(CCCCNC(=O)c3ccc(NC(=O)c4ccc(Cl)cc4)cc3)CC2)c(C)c1 | -0.79 | -0.57 | -2.18
O=C(NCCc1ccccc1)N(Cc1ccccc1-c1cccc(CNCCc2ccccc2)c1)C1CCN(Cc2ccccc2)CC1 | 2.61 | 1.06 | 5.48
O=C1COc2cc(Cl)c(CNC3CCN(CCc4ccnc5c(F)cc(F)cc45)CC3)nc2N1 | 2.1 | 2.94 | 1.57
COc1cc2ncnc(Nc3ccc(OCc4ccccc4)c(OCc4ccccc4)c3)c2cc1OC | 4.65 | 5.44 | 2.69
CC1(C)NC(N)=NC(=N)N1OCc1cc(Cl)cc2c1OCOC2 | 2.73 | -0.07 | 0.71
O=C(Nc1ccnc2ccccc12)NC1CCN(Cc2ccccc2)CC1 | 3.42 | 3.28 | 3.89
CCCCN(CCCC)/C(=N/C(=N)NCc1ccc(Cl)c(Cl)c1)NCCCCCCN/C(=N\C(=N)NCc1ccc(Cl)c(Cl)c1)N(CCCC)CCCC | -0.73 | -0.52 | -0.96
CCCCNS(=O)(=O)c1ccc(NC(=O)c2cc([N+](=O)[O-])ccc2Cl)cc1 | 2.21 | 0.49 | -1.07
COc1cccc2cc(C(=O)N[C@@H](CC(C)C)C(=O)N[C@H](C=NN(C)C(=O)OC(C)(C)C)Cc3ccccc3)oc12 | 5.65 | 7.62 | 5.03

SMILES | inhibition [1] [%] | inhibition [2] [%] | inhibition [3] [%]
CCCCCOc1ccc(C(O)C(CCC(CN2CCCCCC2)C(O)c2ccc(OCCCCC)cc2)CN2CCCCCC2)cc1 (stereo unspecified) | 3.22 | 2.73 | 1.43
COC(=O)c1cccc(NC(=O)NC2CCN(c3ccnc(Nc4cc(OC)c(OC)c(OC)c4)n3)C2)c1 (stereo unspecified) | 10.5 | 6.39 | 8.79
CCOc1cccc2nc(NCCCNCc3ccc(Cl)c(Cl)c3)cc(NCCCNCc3ccc(Cl)c(Cl)c3)c12 | -3.5 | -0.94 | -0.45
COc1ccc(N2CCN(CCCCNC(=O)c3ccc(/C=C/c4ccc(Cl)c(Cl)c4)cc3)CC2)c(OC)c1 | -0.28 | 1.71 | 2.02
CCCCCn1c(Sc2ccc(C#N)c([N+](=O)[O-])c2)nnc1-c1ccc(Cl)cc1 | 4.31 | 4.27 | 0.12
O=C(CSc1nn(-c2ccccc2)c(=S)s1)c1c[nH]c2ccccc12 | 2.16 | 2.64 | 2.3
CC(=NNC(=N)N)c1ccc2c(c1)Cc1ccccc1-2 | -1.01 | 0.42 | -1.5
COc1ccc(CCN2CCC(CN(C)Cc3cnn(-c4ccccc4)c3)CC2)cc1 | 4.24 | 6.13 | 7.63
CCc1nn2c(Nc3ccncc3)cc(C)nc2c1-c1ccccc1 | 3.36 | 3.33 | 1.85
Cc1c(C(C)(C)C)ccc2nc(N)nc(N)c12 | 64 | 63.5 | 56.6
O=C(Nc1cccc(-c2cc(-c3c(Cl)cccc3Cl)no2)c1)c1cncc(-c2cccs2)c1 | 16 | 11.1 | 10.8
COc1cc(NC(=O)c2sc(-c3ccc(Cl)cc3)cc2NC(=O)c2cccnc2)ccc1OCCN1CCCC1 | 4.28 | 4.76 | 6.19
Cc1ccc(NC(=O)Nc2ccc(Cn3ncc(N4CCCNCC4)c(Cl)c3=O)cc2)cc1 | 2.01 | 4.54 | 1.32
CCOCCCn1c(=N)c(C(=O)NCc2ccc(F)cc2)cc2c(=O)n3cccc(C)c3nc21 | 4.22 | 10.1 | -1.34
CC(Cc1ccc(CNC(=O)NCc2ccc(CC(C)NCCc3cccc(Cl)c3)cc2)cc1)NCCc1cccc(Cl)c1 (stereo unspecified) | 82.9 | 79 | 18.9
CCN(CC)CCN(Cc1ccc(-c2ccc(C#N)cc2)cc1)C(=O)Cn1c(CCc2cccc(F)c2F)nc(=O)c2ccccc21 | 2.37 | 0.54 | 3
COc1cc(F)c2ncc(Cl)c(CCN3CCC(NCc4ccc5c(c4)NC(=O)CS5)CC3)c2c1 | 15.1 | 18.3 | 8.82
CCC(CC)N1C(=O)C(c2ccccc2)(c2ccccc2)N=C1N | 1.48 | 3.51 | 1.61
Cc1cccc(NC(=O)c2cnc(N3CCN(c4ccncc4)CC3)c(Cl)c2)c1 | 23.2 | 19.8 | 6.53
CC(C)C1C(=O)N(S(C)(=O)=O)C2CCN(C(=O)c3ccc(CN4CCCCC4)c([N+](=O)[O-])c3)C12 (stereo unspecified) | 3.87 | 4.49 | -1.4
CCCc1cc(OC)c(CC2c3cccc(O)c3CCN2C)cc1OC (stereo unspecified) | 0.68 | 0.4 | -0.12
NC(=O)c1cc(-c2ccccc2)cc2c(C3CCC(NCc4ccccc4)C3)c[nH]c12 (stereo unspecified) | 0.91 | 1.64 | 0.8
CCSc1ccccc1CON1C(=N)N=C(N)NC1(C)C | 15.4 | 19.1 | 18.7
CO/C(=C\C=C\c1cc2cc(Cl)c(Cl)cc2[nH]1)C(=O)NC1CC(C)N(C)C(C)C1 (stereo unspecified) | -2.9 | -0.97 | -1.43

SMILES | inhibition [1] [%] | inhibition [2] [%] | inhibition [3] [%]
COc1cc(C(=O)Nc2ccc(-c3nc4ccccc4[nH]3)cc2)cc(OC)c1OC | 2.49 | 2.26 | 3.39
CCCCCC(C)C(C)c1cc(O)c2c(c1)OC(C)(C)CC2(O)c1ccnn1C (stereo unspecified) | 3.29 | 3.23 | 3.24
COc1cc2c(cc1S(=O)(=O)c1ccc(OCc3ccc(Cl)cc3)cc1)CCN(Cc1ccc(NC(C)=O)s1)CC2 | 4.82 | 4.31 | -0.61
O=C(NC1CCCCC1)c1ccc(O)c(-c2cccc(C(F)(F)F)c2)c1 | 2.06 | 2 | 1.27
CS(=O)(=O)CCNCc1cccc(-c2cc3nccc(Nc4ccc(Oc5ccccc5)cc4)c3cc2Cl)c1 | -1.75 | 0.05 | -0.97
CCC1N=C(N)N=C(N)N1OCc1ccc(Cl)c(Cl)c1 (stereo unspecified) | -0.58 | 0.09 | -0.8
CCn1c(-c2nonc2N)nc2c(-c3cccc(NC(=O)Nc4ccccc4Cl)c3)ncc(OCCCN)c21 | -1.06 | -1.1 | -0.34
CS(=O)(=O)CCNCc1cccc(-c2cc3c(Nc4ccc(OCc5cccc(F)c5)c(Cl)c4)ncnc3s2)c1 | -0.25 | -0.11 | -2.47
CCNc1cc(C)nc(Nc2ccc(NS(=O)(=O)c3cc(OC)ccc3OC)cc2)n1 | 16.8 | 12.1 | 5.24
O=C1OC2(CN1CC1CCN(Cc3ccc(-n4ccnc4)cc3)C1)c1ccccc1-c1ccccc12 (stereo unspecified) | 4.6 | 5.24 | 2.86
Cc1cc(N[C@@H](Cc2ccccc2)C(=O)NCc2cccc(F)c2)nc(NCc2ccccc2C)n1 | 5.14 | 4.67 | 3.17
CC(C)Oc1ccc(C=CC(=O)Nc2noc3ccccc23)cc1 | 2.56 | 3.16 | 2.36
CN1CCN(c2ccc(-c3cccc(NC(=O)c4cccc(Cl)c4)c3)nn2)CC1 | 2.62 | 1.54 | 3.23
O=C(NC1CC1)c1cnc(N2CCN(Cc3c(F)cccc3Cl)CC2)c(Cl)c1 | 12 | 1.02 | -3.18
CCN(CC)CCCC(C)Nc1ccnc2ccc(OC)cc12 (stereo unspecified) | 8.15 | 8.91 | 8.52
O=C(NCCCN1CCC(Cc2ccccc2)CC1)c1cc2c(Cl)nc3ccccc3c2s1 | 0.05 | 1.9 | -0.45
CCOc1cc(C(=O)NC2CCN(Cc3ccccc3)C2)ccc1-c1nc2cc(Cl)ccc2[nH]1 (stereo unspecified) | 6.92 | 3.47 | 6.92
Cc1cccc2nc(-c3ccc(-c4ccc(CN5CCN(CC6CCCN(C)C6)CC5)cc4)s3)[nH]c12 (stereo unspecified) | 8.45 | 21.1 | 8.04
NC1=NC(c2ccccc2)(c2ccccc2)C(=O)N1CCCCc1ccccc1 | -0.67 | 0.44 | -1.44
CS(=O)(=O)CCNCc1ccc(-c2ccc3c(Nc4ccc(Oc5ccccn5)cc4)ccnc3c2)o1 | 1.24 | -0.28 | 2.55
Cc1cc(Br)c(OCCCON2C(=N)N=C(N)NC2(C)C)c(Br)c1 | 2.66 | 4.88 | 1.2
CCCC(C(CC1CCC(C)CC1)C(=O)NC(CCCNc1ncccn1)C(=O)Nc1nccs1)N(O)C=O (stereo unspecified) | 3.88 | 3.89 | 5.63
Cc1cccc(C(O)CNc2ccnc(Nc3cccc(-c4csc(C)n4)c3)n2)c1 (stereo unspecified) | 3.68 | 4.04 | 2.54
Cc1cc2nc(-c3ccc(C(=O)NCc4ccc(C(C)(C)C)cc4)cc3)[nH]c2cc1C | 3.51 | 2.34 | -0.6
